This note sets out measurements from ChEMBL document CHEMBL3433997, “St. Jude Leishmania screening dataset” (2016).

Holding throughout (format): functional
Experiment [1] concerns the target Solute carrier family 2, facilitated glucose transporter member 1 (Homo sapiens) (UniProt P11166). Briefly: ST_JUDE_LEISH: Cytotoxicity at 2uM final concentration against transgenic Leishmania Mexicana promastigotes LmGLUT1 that are glucose transport deficient and complemented with the human glucose transporter GLUT1. Activity is measured by DNA content using SYBR green in vitro.

The target in experiment [2] is Hexose transporter 1 (Plasmodium falciparum) (UniProt O97467). Nature of the experiment: ST_JUDE_LEISH: Cytotoxicity at 2uM final concentration against transgenic Leishmania Mexicana promastigotes LmPfHT that are glucose transport deficient and complemented with the Plasmodium falciparum hexose transporter. Activity is measured by DNA content using SYBR green in vitro.

For experiment [3], the target named is Glucose transporter (Leishmania mexicana) (UniProt O61059). Nature of the experiment: ST_JUDE_LEISH: Cytotoxicity at 2uM final concentration against transgenic Leishmania Mexicana promastigotes LmGT2 that are glucose transport deficient and complemented with the L. Mexicana glucose transporter 2. Activity is measured by DNA content using SYBR green in vitro.

Sequence of Solute carrier family 2, facilitated glucose transporter member 1 (Homo sapiens) (P11166 whole entry): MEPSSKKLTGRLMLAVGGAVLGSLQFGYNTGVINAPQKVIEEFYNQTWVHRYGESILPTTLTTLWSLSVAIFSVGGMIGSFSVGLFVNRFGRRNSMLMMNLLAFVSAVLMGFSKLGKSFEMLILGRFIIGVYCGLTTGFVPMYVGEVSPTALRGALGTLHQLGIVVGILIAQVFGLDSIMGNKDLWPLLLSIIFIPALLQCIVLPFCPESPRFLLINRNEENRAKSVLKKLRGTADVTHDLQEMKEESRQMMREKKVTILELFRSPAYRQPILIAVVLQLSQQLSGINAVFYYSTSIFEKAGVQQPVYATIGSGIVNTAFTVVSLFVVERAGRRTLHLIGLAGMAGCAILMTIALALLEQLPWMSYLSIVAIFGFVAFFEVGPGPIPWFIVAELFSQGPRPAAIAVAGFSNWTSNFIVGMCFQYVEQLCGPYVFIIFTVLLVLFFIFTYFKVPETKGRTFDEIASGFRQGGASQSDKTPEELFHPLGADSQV

With `Cc1nc(NC(=N)N)nc2cc3c(cc12)CCC3`, the values for the inhibition in experiment [1], in experiment [2] and in experiment [3] were 0.91%, 0.44% and 0.48%, respectively.
In the same order, the values of `CCn1ccc2c(N3CCCCS3(=O)=O)cc(C(=O)N[C@@H](Cc3ccccc3)[C@H](O)CNC(C)(C)c3cccc(C(F)(F)F)c3)cc21` are 0.44%, -1.1% and -1.56%.
Taken in the same sequence, the figures for `CC(C)c1cc2c(cc1O)C(Cc1ccccc1Cl)N(C)CC2` (configuration not stated) were 2.73%, -0.25% and 0.89%.
For `Cc1ccc(C2(CN3CCC(NC(=O)c4cc[nH]n4)CC3)CCCCC2)cc1`, the inhibition in experiment [1] was 0.21%; in experiment [2], -1.4%; in experiment [3] it was -0.05%.
In the same order, the values of `Cc1cc(NC(=O)Nc2ccc3nc(C)oc3c2)c2cc(Cl)ccc2n1` are 3.48%, 2.12% and 1.38%.
In the same order, the values of `CC1(C)CCC(C)(C)c2c1ccc(C1CCN(CCCCNC(=O)c3ccc(-c4ccc(Cl)cc4)cc3)CC1)c2O` are 2.14%, 1.66% and 0.11%.
With `CN(C)CCCNCc1ccc(-c2ccc(CNCCOc3ccccc3)cc2)cc1`, the inhibition is 2.4% in experiment [1], 4.11% in experiment [2] and 2.46% in experiment [3].
Turning to `Cc1cccc2nc(-c3cccc(-c4ccc(NC(=O)CN5CCN(C)CC5)cc4)c3)[nH]c12`, the figures for the inhibition in experiment [1], in experiment [2] and in experiment [3] were 2.17%, 3.31% and 0.62%, respectively.
Taken in the same sequence, the figures for `Nc1ncc(-c2cc3ccccc3o2)c(N)n1` were 3.02%, 2.51% and -0.11%.
Taken in the same sequence, the figures for `O=C(NCCc1ccccc1)N(Cc1cccc(-c2ccc(CNCCc3ccccc3)cc2)c1)C1CCN(Cc2ccccc2)CC1` were 0.95%, -0.75% and 0.12%.
In the same order, the values of `Cc1ccc(NC(=O)c2cc(Br)cc(N3CCC(N(C)C)CC3)c2)cc1F` are 7.55%, 7.67% and 6.75%.
As for `CCc1cn(C)c2c(N3CCCC3=O)cc(C(=O)N[C@@H](Cc3ccccc3)[C@H](O)CNCc3cccc(OC)c3)cc12`, the inhibition in experiment [1] came out at 2.48%; in experiment [2], 2.2%; in experiment [3], 2.88%.
Taken in the same sequence, the figures for `Nc1nccc2ccc(Oc3ccncc3)cc12` were 2.47%, 3.29% and 4.2%.
In the case of `CCOc1cc2ncnc(Nc3ccc(OCc4ccccc4Br)c(OC)c3)c2cc1OCC`, the inhibition turned out to be 5.55% in experiment [1], 5.15% in experiment [2] and 2.49% in experiment [3].
Turning to `NCC(=O)NC12CC3CC(CC(C3)C1)C2`, the inhibition in experiment [1] came to 1.01%; in experiment [2], 2.25%; in experiment [3], 1.66%.
As for `CCCCOC(=O)[C@H](CCC)NC(=O)c1ccc(NS(=O)(=O)c2ccc3nc(N)[nH]c(=O)c3c2)cc1`, the inhibition in experiment [1] was 0.2%; in experiment [2], -1.82%; in experiment [3], 0.77%.
As for `O=c1c2ccccc2[nH]c2cc(Cl)ccc12`, the inhibition in experiment [1] amounted to 5.11%; in experiment [2], 7.05%; in experiment [3], 0.77%.
In the same order, the values of `O=C(/C=C/c1ccc(Cl)c(Cl)c1)NC1CCC(CN2CCC(c3nc4cc(O)ccc4[nH]3)CC2)CC1` (configuration not stated) are 2.81%, 3.99% and 2.71%.
In the same order, the values of `CN1CCN(Cc2ccc(-c3ccc4c(Nc5cc(O)c(F)cc5Cl)ccnc4c3)o2)CC1` are 4.84%, 2.61% and 2.56%.
Taken in the same sequence, the figures for `Oc1ccc2ccccc2c1CNCCC1CCCCC1` were 0.07%, 0.52% and 1.73%.
As for `CCCCNC(=O)[C@@H]1CCCN1C(=O)c1ccc(O)c(-c2ccc(Cl)c(Cl)c2)c1`, the inhibition in experiment [1] was 1.42%; in experiment [2], 0.27%; in experiment [3], -3.49%.
In the case of `O=C(c1cnn(-c2ccccc2)c1C(F)(F)F)N1CCN(c2ccnc3cc(Cl)ccc23)CC1`, the inhibition is 1.81% in experiment [1], 1.39% in experiment [2] and 2.15% in experiment [3].
Turning to `Cc1cc(-c2cccc(CNC3CCN(C)CC3)c2)ccc1S(=O)(=O)NCCc1ccccn1`, the inhibition was 0.29% in experiment [1], -0.31% in experiment [2] and 0.73% in experiment [3].
In the same order, the values of `COc1ccc(C2CCN(CCN3CCC(NC(=O)c4ccc(-c5cccc(C(F)(F)F)c5C(F)(F)F)cc4)CC3)CC2)c(OC)c1` are 0.36%, 1.29% and -0.58%.
In the case of `c1cc(-c2ccc(CNCCc3ccncc3)cc2)cc(-c2nc3ccccc3[nH]2)c1`, the figures for the inhibition in experiment [1], in experiment [2] and in experiment [3] were 1.85%, 0.82% and 3.55%, respectively.
Taken in the same sequence, the figures for `O=C(NC1CCN(Cc2ccccc2)CC1)c1cccc(-c2nc3ccc(Cl)cc3[nH]2)c1` were 1.15%, 2.61% and 2.94%.
Turning to `CN(C)Cc1ccc(CN2CCN(CCOc3ccc(-c4ccc(Cl)cc4)cc3)CC2)o1`, the inhibition turned out to be 22.7% in experiment [1], 13.8% in experiment [2] and 19.2% in experiment [3].
In the same order, the values of `FC(F)(F)c1ccc(Nc2nnnc3ccccc23)cc1` are 7.74%, 7.45% and 6.1%.
Taken in the same sequence, the figures for `O=C(Nc1cccc(Cl)c1)OC1CCCN2CCCCC12` (configuration not stated) were 10.8%, 10.6% and 9.42%.
As to `COc1ccc2c(NN=Cc3ccncc3)ccnc2c1`, the inhibition is -0.81% in experiment [1], -0.51% in experiment [2] and -0.6% in experiment [3].
For the compound `O=C(NCc1cccs1)[C@H](Cc1ccccc1)Nc1ccnc(NCCc2ccc(F)cc2)n1`, the inhibition was determined as 11.2% in experiment [1], 9.62% in experiment [2] and 9.52% in experiment [3].
Turning to `COc1cc2c(Nc3ccc(NC(=O)c4ccccc4)cc3)ncnc2cc1OCCCN1CCOCC1`, the values for the inhibition in experiment [1], in experiment [2] and in experiment [3] were 3.25%, 3.13% and 4.08%, respectively.
In the same order, the values of `CC(C)Nc1cc(C(=O)N[C@@H](Cc2ccccc2)[C@H](O)CNC2CCOCC2)c(F)c(N2CCCCS2(=O)=O)c1` are 6.75%, 5.16% and 4.99%.
Taken in the same sequence, the figures for `CCCCC(CC)NC(=O)[C@H]1CNCCN1C(=O)CCCc1ccccc1` (some centres not stated) were 1.73%, 1.94% and -0.61%.
